Among all 300,000 compounds or so, about 1,200 (0.4%) were called active. Inconclusive results (about 3%) are left out. The list comes from a sample in which actives are over-represented; it also holds similar structures and randomly drawn compounds. Values without a mark were called inactive. Calls come from the whole dose curve; as a rule, active = well fitted inhibition curve with a large enough effect; inconclusive = small, poorly fitted or top-dose-only effect, or another doubt; inactive = no such curve, though single readings can be large or run the other way.
biological target: Lysosomal alpha-glucosidase (Homo sapiens) (UniProt P10253); assay: qHTS Assay for Inhibitors and Activators of Human alpha-Glucosidase Cleavage of Glycogen; settings: recombinant GAA, glycogen substrate, Amplex Red glucose oxidase fluorescence; series mostly up to 76.3 µM; activity change, negative = inhibition: at the top concentration;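 note: the screen sought inhibitors and activators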;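 for activity change, negative = inhibition: 0% = full enzyme reaction and -100% = no-enzyme basal signal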
Method in brief: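 Recombinant human alpha-glucosidase (4 nM final) hydrolysed bovine liver glycogen (30 ug) for 40 min at 37 C in pH 5.0 citrate/phosphate with 0.01% Tween-20. Released glucose detected by glucose oxidase/Amplex Red, Ex 573/Em 610 nm. Compounds up to 77 uM; AC50 from Hill fits.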
Potency is the fitted concentration of half-maximal effect.

Structure (SMILES) | activity change, negative = inhibition | Potency
CCCn1c2ccccc2c2cnn(CC(=O)NCC3CCN(Cc4ccc(C)cc4)CC3)c(=O)c21 | -3.9% | 
CC(=O)Oc1cccc(N2C(=O)C3CC=C(Cl)CC3C2=O)c1 (stereo not drawn) | 5.61% [at 76.4 µM] | 
CCOC(=O)C(=CNNc1ccsc1C(=O)OC)C(=O)OCC |  | 14 µM (active)
CCOC(=O)COc1cc(O)c2c(=O)cc(-c3ccccc3)oc2c1 | -11.3% [at 76.4 µM] | 
COc1ccc2[nH]c3c(c2c1)CCN(C(=O)CCC1CCCC1)C3c1ccc(F)cc1 (stereo not drawn) | -9.42% | 
COc1ccc(-c2cc(=O)c3c(O)cc(O[C@@H]4O[C@H](CO[C@@H]5O[C@@H](C)[C@H](O)[C@@H](O)[C@H]5O)[C@@H](O)[C@H](O)[C@H]4O)cc3o2)cc1O | 9.26% | 
CCOc1ccc(-n2c(O)c(/C=N/Nc3nc(C)cc(C)n3)c3ccccc3c2=O)cc1 | 6.76% [at 76.4 µM] | 
COc1cc2ccccc2cc1C(=O)Nc1ccc(N2CCOCC2)cc1 | 4.76% [at 76.4 µM] | 
C=CC[n+]1c(-c2ccc(C)cc2)csc1NNC(=O)Nc1ccccc1 |  | 25.1 µM (active)
Cn1sc(NC(=O)c2ccccc2)nc1=O | 8.91% [at 76.4 µM] | 
COc1ccccc1C1=Nc2cccc3cccc(c23)N1 |  | 17.6 µM (active)
COc1ccc(NC(=O)c2sc(N)nc2-c2ccccc2)cc1 | 3.8% [at 76.4 µM] | 
CCN(C(=O)CSc1nnc(C)n2c1cc1occc12)c1ccccc1 | -18.8% | 
CCn1c2ccccc2c2cc(NC(=S)N3CCOCC3)ccc21 |  | 12.5 µM (active)
COc1ccccc1C(=O)NCCn1cc(SCc2ccccc2Cl)c2ccccc21 | 2.94% | 
CN(C(=O)CSc1nc2ccc(NC(=O)COc3ccccc3)cc2s1)c1ccccc1 | -5.51% | 
CCN(CC)c1ccc([N+](=O)[O-])cc1C(=O)O | 11.9% [at 76.4 µM] | 
CCN1C(=O)c2cccc3c(N)ccc1c23 |  | 28.2 µM (active)
Cc1ccc(Nc2c(-c3ccc(C)s3)nc3ccccn23)cc1 | -17.9% | 
CC(=O)Nc1ccc(S(=O)(=O)NNC(=O)CCc2ccccc2)cc1 | -0.0961% [at 76.4 µM] | 
Cc1cccc2nc(-c3ccc(Cl)s3)c(Nc3ccc4c(c3)OCCO4)n12 |  | 7.94 µM (active)

Structure (SMILES) | activity change, negative = inhibition | Potency
COc1ccc(C(=O)NN(C)c2nc(-c3ccccc3)cc(C)c2S(C)(=O)=O)cc1 | -3.35% [at 76.4 µM] | 
CCC(C)(C)NC(=O)C1c2ccccc2Oc2ccccc21 | -10.9% [at 76.4 µM] | 
Cc1c(C)c(C)c2[nH]c(=S)[nH]c2c1C | 4.09% [at 76.4 µM] | 
COc1ccc(Cl)cc1NC(=O)CSc1nc(-c2cccs2)cc(C(F)(F)F)n1 | 12.5% | 
Oc1ccccc1-c1nc2ccc(Cl)cn2c1Nc1ccc2c(c1)OCCO2 | 8.37% | 
Cc1cc(Nc2ccccc2)n(CCC#N)n1 |  | 19.8 µM (active)
O=C(CCc1ccccc1)NNC(=O)c1ccc(Br)cc1 | 10.6% [at 76.4 µM] | 
O=S(=O)(NCCc1nnc2ccc(SCc3ccc(Cl)cc3Cl)nn12)c1ccccc1 | -7.52% | 
Cc1ccsc1CN(C(=O)c1oc2ccc(Br)cc2c1C)C1CCS(=O)(=O)C1 (stereo not drawn) | 4.76% | 
Cc1c(NS(=O)(=O)c2ccc(Cl)cc2)c(=O)n(-c2ccccc2)n1C | 7.58% | 
Cc1ccc(Cl)cc1NC(=O)/C(C#N)=C\c1cn(Cc2ccc(F)cc2)c2ccccc12 | 6.62% | 
CCOc1ccc(C2CC(=O)c3c([nH]c(C(=O)OCc4ccccc4)c3C)C2)cc1 (stereo not drawn) | 8.54% | 
Cc1c(C)c2ccc(OCC(=O)N3CCC(C(=O)O)CC3)c(C)c2oc1=O | 7.97% | 
CC1=C(C(=O)OCC2CCCCC2)C(c2c(F)cccc2Cl)CC(=O)N1 (stereo not drawn) | 14.2% | 
CCOc1ccc(N/C=C/C(=O)c2cc(OC)c(OC)c(OC)c2)cc1 | -23.1% | 
CCOc1ccc(N/C=C/C(=O)c2ccccc2)cc1 | -14.9% | 
OCCN(Cc1ccccc1)Cc1ccc(Cl)cc1 | 7.32% [at 76.4 µM] | 
O=C(NNS(=O)(=O)c1ccccc1C(F)(F)F)c1cc2ncc(C(F)(F)F)cc2s1 |  | 28.2 µM (active)
CCc1cccc(NC(=O)CN(C)S(=O)(=O)c2ccc3[nH]c4c(c3c2)CCCC4)c1 | 4.13% | 
COc1ccc(Cn2c(=O)n(-c3ccccc3C)c(=O)c3c4c(sc32)CN(C(C)=O)CC4)cc1 | -9.25% | 
CCOc1ccc(N2CC(C)Cn3c2nc2c3c(=O)n(Cc3c(F)cccc3Cl)c(=O)n2C)cc1 (stereo not drawn) | 8.54% | 

Structure (SMILES) | activity change, negative = inhibition | Potency
C=CCNC(=S)NNc1ncnc2sc3c(c12)CC(C)(C)OC3 |  | 11.2 µM (active)
O=S(=O)(c1ccc(Br)cc1)c1nnn2c1nc(N1CCOCC1)c1sccc12 | 17.4% | 
O=[N+]([O-])c1ccc(N2CCN(c3ccc(O)cc3)CC2)c(Cl)c1 |  | 10 µM (active)
CCCCN1C(=O)c2[nH]nc(-c3ccccc3O)c2C1c1cccc(OCc2ccccc2)c1 (stereo not drawn) | -8.47% | 
CC(C)C(=O)Nc1nc2c(s1)CC(C(C)(C)C)CC2 (stereo not drawn) | 14.5% | 
O=C(CNC(=O)C1COc2ccccc2O1)N/N=C/c1cc(Br)c(O)c(Br)c1 (stereo not drawn) | 1.03% [at 76.4 µM] | 
CCC(C)NC(=O)C1c2ccccc2Oc2ccccc21 (stereo not drawn) | 19.6% [at 76.4 µM] | 
CCOc1ccccc1C(=O)NC1(C(F)(F)F)NC(=O)N(CCc2ccc(OC)c(OC)c2)C1=O (stereo not drawn) | -2.56% | 
Oc1ccc(/C=N/Nc2ccc(C(F)(F)F)cn2)cc1O |  | 3.52 µM (active)
CCOc1ccc(-n2c(O)c(/C=N/Nc3nnc(C)c(=O)[nH]3)c3ccccc3c2=O)cc1 |  | 39.8 µM (active)
CCOc1ccc(N(CC)S(=O)(=O)N2CCCC(C(=O)Nc3ccc(C(C)=O)cc3)C2)cc1 (stereo not drawn) | -13.1% | 
Cc1ccc(S(=O)(=O)CC(=O)Nc2c(C)n(C)n(-c3ccccc3)c2=O)cc1 | 4.27% [at 76.4 µM] | 
Nc1ccc(-c2nnc(-c3ccccc3)o2)cc1 | -7.39% | 
CCOc1ccc(-n2c(O)c(/C=N/c3ccnn3Cc3ccncc3)c3ccccc3c2=O)cc1 | 11.4% [at 76.4 µM] | 
Cc1oc(-c2ccccc2)nc1Cn1c(SCc2cccc(C(F)(F)F)c2)nc2cccnc21 | -9.3% | 
O=C(CSc1nc(-c2cccc(F)c2)[nH]c1-c1ccccc1)Nc1ccc2c(c1)OCO2 | -11.3% | 
O=C(CCc1ccccc1)NNc1ccc(F)cc1 |  | 20 µM (active)
CCOC(=O)c1oc2ccc(S(=O)(=O)n3nc(-c4ccccc4OC)cc3N)cc2c1C | 1.61% | 
O=[N+]([O-])c1cc(-c2nc(-c3ccccc3)no2)ccc1NCc1ccco1 | -4.02% | 
CCOc1ccc(N(CC)S(=O)(=O)N2CCCC(C(=O)NCc3ccc(Cl)cc3)C2)cc1 (stereo not drawn) | -6.48% | 
CC(=O)c1c(C)n(S(=O)(=O)c2ccc(Cl)cc2)c2ccc(NS(=O)(=O)c3ccc(Cl)cc3)cc12 | -15.1% | 

Source: PubChem BioAssay AID2100 (National Center for Advancing Translational Sciences (NCATS), 2009)
